ChEMBL document CHEMBL1961873, “Compounds: GSK PKIS; Assays: Nanosyn kinase panel” (2012)

molecular target: Protein kinase C beta type (Homo sapiens) (UniProt P05771); conditions: at 1 µM;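 further: mean inhibition value, enzyme form tested was the PKC-beta1 splice variant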
Sequence (P05771 2-671 limits assumed): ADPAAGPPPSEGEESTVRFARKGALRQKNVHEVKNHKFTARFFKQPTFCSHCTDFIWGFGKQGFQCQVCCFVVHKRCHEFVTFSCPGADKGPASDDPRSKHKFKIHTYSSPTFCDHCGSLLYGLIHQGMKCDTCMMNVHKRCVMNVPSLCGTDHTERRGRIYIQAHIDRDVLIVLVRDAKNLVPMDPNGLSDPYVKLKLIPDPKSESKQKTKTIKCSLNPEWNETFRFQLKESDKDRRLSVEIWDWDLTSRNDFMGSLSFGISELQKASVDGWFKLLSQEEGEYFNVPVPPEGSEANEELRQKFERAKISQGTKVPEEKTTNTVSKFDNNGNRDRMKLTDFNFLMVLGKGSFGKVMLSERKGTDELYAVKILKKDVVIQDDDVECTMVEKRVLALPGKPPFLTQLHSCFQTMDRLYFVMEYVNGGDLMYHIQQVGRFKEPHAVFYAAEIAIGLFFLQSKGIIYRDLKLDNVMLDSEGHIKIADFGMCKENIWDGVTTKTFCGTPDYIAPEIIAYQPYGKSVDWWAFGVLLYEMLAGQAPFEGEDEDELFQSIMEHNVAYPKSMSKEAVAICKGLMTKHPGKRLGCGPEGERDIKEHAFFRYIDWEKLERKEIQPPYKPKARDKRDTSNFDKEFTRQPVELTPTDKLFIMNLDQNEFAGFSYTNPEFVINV

| SMILES | inhibition |
| --- | --- |
| O=C(Nc1ccc(Oc2ccc3[nH]c(NC(=O)c4ccco4)nc3c2)cc1)Nc1cc(C(F)(F)F)ccc1F | -1.32% |
| Cc1ccc(Nc2ccnc(Nc3cccc(C(N)=O)c3)n2)cc1O | 4.35% |
| CCCN1CCCC(c2ccc(Nc3nc(Nc4cc(F)ccc4C(N)=O)c4cc[nH]c4n3)c(OC)c2)C1 (stereo not drawn) | 3.2% |
| CC(C)c1ccc2c(c1)NC(=O)/C2=N/Nc1ccc(S(N)(=O)=O)cc1 | -5.38% |
| NS(=O)(=O)c1ccc(-c2cc3ccncc3cc2OCc2ccccc2)cc1 | 3.25% |
| CN1CCN(C(=O)c2ccc(NC(=O)Nc3ccc(N(C)c4ccnc(Nc5ccc(CS(C)(=O)=O)cc5)n4)cc3)cc2)CC1 | 2.15% |
| CN(c1ccc(NC(=O)Nc2ccc(OC(F)(F)F)cc2)cc1)c1ccnc(Nc2cccc(S(N)(=O)=O)c2)n1 | 0.52% |
| CS(=O)(=O)CCNCc1nc(-c2ccc3ncnc(Nc4ccc(OCc5cccc(C(F)(F)F)c5)cc4)c3c2)cs1 | 1.43% |
| Nc1nccc(C#Cc2cncnc2Nc2ccc(OCc3cccc(F)c3)c(Cl)c2)n1 | 2.19% |
| COc1ccc(-c2nn3ncccc3c2-c2ccnc(Nc3cccc(C(F)(F)F)c3)n2)cc1 | 2.39% |
| Cc1cc(Cl)cc2c1NC(=O)C2=NNc1ccc(S(N)(=O)=O)cc1 | 2.56% |
| Cc1ccc(O)cc1Nc1ccnc2ccc(S(C)(=O)=O)cc12 | 4.87% |
| CCn1c(-c2nonc2N)nc2ccc(F)cc21 | 15.6% |
| COc1cc2ncnc(Nc3ccc4c(cnn4Cc4ccccc4)c3)c2cc1OC | -2.42% |
| Cc1nc(-c2ccccc2)n2nc(NCCCN3CCOCC3)ncc12 | 0.04% |
| OCc1ccc(-c2nc(-c3ccccn3)c(-c3ccc4c(c3)OCO4)[nH]2)cc1 | 0.2% |
| [O-][S+]1CCN(Cc2ccc(-c3ccc4ncnc(Nc5ccc(OCc6ccccc6)c(Cl)c5)c4c3)o2)CC1 | 0.65% |

| SMILES | inhibition |
| --- | --- |
| Cc1ccc2c(-c3ccnc(Nc4cccc(C(F)(F)F)c4)n3)c(-c3ccccc3)nn2n1 | 3.6% |
| CCOc1nccc2c1nc(-c1nonc1N)n2CC | 39.7% |
| NS(=O)(=O)c1ccc(N/N=C2\C(=O)Nc3ccc(Cl)cc32)cc1 | 2.75% |
| COc1cccc(-n2ncc3c(N/N=C/c4ccc(S(C)(=O)=O)cc4)ncnc32)c1 | 7.27% |
| CCS(=O)(=O)c1ccc(OC)c(Nc2nccc(N(C)c3ccc4c(C)n[nH]c4c3)n2)c1 | -2.93% |
| Cc1ccc2c(c1)/C(=N/Nc1ccc(S(N)(=O)=O)cc1)C(=O)N2 | 0.39% |
| Cc1cc(O)cc(C)c1/C=C/c1cncc(C(=O)N(C)C)c1 | 1.26% |
| O=C1Nc2ccccc2/C1=C/Nc1ccc2[nH]c(=O)[nH]c2c1 | 4.33% |
| COC(=O)c1ccc2c(c1)C(=Cc1cc(Br)c(O)c(Br)c1)C(=O)N2 | -0.51% |
| NS(=O)(=O)c1cccc(-c2cc3ccncc3cc2OCc2ccccc2)c1 | 0.71% |
| C[C@@H](Oc1cc(-n2cnc3ccc(OC[C@@H](O)CO)cc32)sc1C(N)=O)c1ccccc1Cl | 1.7% |
| NC(=O)c1cccc(Nc2nccc(Nc3cccc(F)c3)n2)c1 | -5.72% |
| Cc1ccc(NC(=O)CC2CC2)cc1-c1ccc(C(=O)NCC2CC2)cc1 | 2.08% |
| Cc1ccc(C(=O)NC2CC2)cc1-c1ccc2[nH]ncc2c1 | -0.31% |
| Nc1nccc(-c2c(-c3ccc(F)cc3)ncn2CCCN2CCOCC2)n1 | 7.05% |
| N#Cc1c(NC(=O)c2ccccc2F)sc2c1CCCC2 | 1.07% |
| CN(C)CCCn1c(-c2nonc2N)nc2cnccc21 | 14.5% |

molecular target: Protein kinase C eta type (Homo sapiens) (UniProt P24723); conditions: at 0.1 µM;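 further: values are the mean percent inhibition of PKC-eta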
Sequence (P24723 whole entry): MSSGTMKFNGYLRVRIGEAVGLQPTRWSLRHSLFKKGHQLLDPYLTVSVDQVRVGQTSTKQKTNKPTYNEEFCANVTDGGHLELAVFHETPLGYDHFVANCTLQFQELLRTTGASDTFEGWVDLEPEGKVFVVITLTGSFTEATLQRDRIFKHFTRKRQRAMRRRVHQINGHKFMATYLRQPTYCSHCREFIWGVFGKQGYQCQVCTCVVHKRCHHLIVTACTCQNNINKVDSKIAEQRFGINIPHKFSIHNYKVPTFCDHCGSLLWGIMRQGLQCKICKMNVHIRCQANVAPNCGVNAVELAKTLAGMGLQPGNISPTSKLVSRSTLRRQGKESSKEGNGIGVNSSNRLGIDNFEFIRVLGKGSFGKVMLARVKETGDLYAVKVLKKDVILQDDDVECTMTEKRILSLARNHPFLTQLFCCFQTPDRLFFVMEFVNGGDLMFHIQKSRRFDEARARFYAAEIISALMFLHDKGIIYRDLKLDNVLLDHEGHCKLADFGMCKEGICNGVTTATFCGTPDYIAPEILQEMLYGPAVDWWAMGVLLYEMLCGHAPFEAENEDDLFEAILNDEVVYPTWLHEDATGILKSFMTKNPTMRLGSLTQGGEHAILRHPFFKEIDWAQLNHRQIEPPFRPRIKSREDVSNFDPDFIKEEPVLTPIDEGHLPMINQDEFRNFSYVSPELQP

| SMILES | inhibition |
| --- | --- |
| O=C(Nc1ccc(Oc2ccc3[nH]c(NC(=O)c4ccco4)nc3c2)cc1)Nc1cc(C(F)(F)F)ccc1F | 1.15% |
| Cc1ccc(Nc2ccnc(Nc3cccc(C(N)=O)c3)n2)cc1O | 6.2% |
| CCCN1CCCC(c2ccc(Nc3nc(Nc4cc(F)ccc4C(N)=O)c4cc[nH]c4n3)c(OC)c2)C1 (stereo not drawn) | 1.86% |
| CC(C)c1ccc2c(c1)NC(=O)/C2=N/Nc1ccc(S(N)(=O)=O)cc1 | 2.07% |
| NS(=O)(=O)c1ccc(-c2cc3ccncc3cc2OCc2ccccc2)cc1 | 4.33% |
| CN1CCN(C(=O)c2ccc(NC(=O)Nc3ccc(N(C)c4ccnc(Nc5ccc(CS(C)(=O)=O)cc5)n4)cc3)cc2)CC1 | 3.18% |
| CN(c1ccc(NC(=O)Nc2ccc(OC(F)(F)F)cc2)cc1)c1ccnc(Nc2cccc(S(N)(=O)=O)c2)n1 | 0.81% |
| CS(=O)(=O)CCNCc1nc(-c2ccc3ncnc(Nc4ccc(OCc5cccc(C(F)(F)F)c5)cc4)c3c2)cs1 | 3.05% |
| Nc1nccc(C#Cc2cncnc2Nc2ccc(OCc3cccc(F)c3)c(Cl)c2)n1 | 2.81% |
| COc1ccc(-c2nn3ncccc3c2-c2ccnc(Nc3cccc(C(F)(F)F)c3)n2)cc1 | 0.87% |
| Cc1cc(Cl)cc2c1NC(=O)C2=NNc1ccc(S(N)(=O)=O)cc1 | -0.95% |
| Cc1ccc(O)cc1Nc1ccnc2ccc(S(C)(=O)=O)cc12 | 2.56% |
| CCn1c(-c2nonc2N)nc2ccc(F)cc21 | 6.39% |
| COc1cc2ncnc(Nc3ccc4c(cnn4Cc4ccccc4)c3)c2cc1OC | 5.6% |
| Cc1nc(-c2ccccc2)n2nc(NCCCN3CCOCC3)ncc12 | 0.77% |
| OCc1ccc(-c2nc(-c3ccccn3)c(-c3ccc4c(c3)OCO4)[nH]2)cc1 | 3.79% |
| [O-][S+]1CCN(Cc2ccc(-c3ccc4ncnc(Nc5ccc(OCc6ccccc6)c(Cl)c5)c4c3)o2)CC1 | 1.86% |

| SMILES | inhibition |
| --- | --- |
| Cc1ccc2c(-c3ccnc(Nc4cccc(C(F)(F)F)c4)n3)c(-c3ccccc3)nn2n1 | 5.12% |
| CCOc1nccc2c1nc(-c1nonc1N)n2CC | 7.44% |
| NS(=O)(=O)c1ccc(N/N=C2\C(=O)Nc3ccc(Cl)cc32)cc1 | 4.13% |
| COc1cccc(-n2ncc3c(N/N=C/c4ccc(S(C)(=O)=O)cc4)ncnc32)c1 | 1.23% |
| CCS(=O)(=O)c1ccc(OC)c(Nc2nccc(N(C)c3ccc4c(C)n[nH]c4c3)n2)c1 | 3.8% |
| Cc1ccc2c(c1)/C(=N/Nc1ccc(S(N)(=O)=O)cc1)C(=O)N2 | -0.77% |
| Cc1cc(O)cc(C)c1/C=C/c1cncc(C(=O)N(C)C)c1 | 3% |
| O=C1Nc2ccccc2/C1=C/Nc1ccc2[nH]c(=O)[nH]c2c1 | 3.3% |
| COC(=O)c1ccc2c(c1)C(=Cc1cc(Br)c(O)c(Br)c1)C(=O)N2 | 2.26% |
| NS(=O)(=O)c1cccc(-c2cc3ccncc3cc2OCc2ccccc2)c1 | 2.45% |
| C[C@@H](Oc1cc(-n2cnc3ccc(OC[C@@H](O)CO)cc32)sc1C(N)=O)c1ccccc1Cl | 0.53% |
| NC(=O)c1cccc(Nc2nccc(Nc3cccc(F)c3)n2)c1 | 1.84% |
| Cc1ccc(NC(=O)CC2CC2)cc1-c1ccc(C(=O)NCC2CC2)cc1 | 3.52% |
| Cc1ccc(C(=O)NC2CC2)cc1-c1ccc2[nH]ncc2c1 | -4.21% |
| Nc1nccc(-c2c(-c3ccc(F)cc3)ncn2CCCN2CCOCC2)n1 | 4.26% |
| N#Cc1c(NC(=O)c2ccccc2F)sc2c1CCCC2 | -2.89% |
| CN(C)CCCn1c(-c2nonc2N)nc2cnccc21 | 6.38% |
